Compound activity as filed in PubChem BioAssay.
Most compounds without a hit are left out; they make up all but 3.4% or so of the library.
pPAFAH FP inh: pPAFAH enzyme inhibitors, primary screen, biochemical, fluorescence polarization, human; Platelet-activating factor acetylhydrolase (Homo sapiens), Q13093; inhibition, % at 3.39 µM; recombinant pPAFAH, FP-rhodamine probe fluorescence polarization; 330,000 compounds, 1.5% hits;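 active = inhibition above the mean inhibition across the screen plus 3 SD, cut at about 25% in these data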;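 also: inhibitors block binding of the rhodamine activity-based probe so polarization drops; 0% = enzyme with DMSO and 100% = wells lacking pPAFAH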
PP1 inh: PP1-alpha phosphatase inhibitors, primary screen, counter-screen for PP5 inhibitor project, biochemical, fluorescence, OMFP substrate, single point; Serine/threonine-protein phosphatase PP1-alpha catalytic subunit (Homo sapiens), P62136; purified PP1alpha; inhibition, % at 6.7 µM; 320,000 compounds, 0.9% hits;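 active = inhibition above the mean inhibition of all tested compounds plus 3 SD, computed separately for each screening campaign, cut at about 15% in these data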
PAFAH1B2 inh: PAFAH1B2 enzyme inhibitors, primary screen, biochemical, fluorescence polarization, human | inhibition, % at 3.39 µM | AID 492953, 2010 | 340,000 compounds, 1.2% hits | recombinant PAFAH1B2, FP-rhodamine activity probe;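 active = inhibition above the mean of all tested compounds plus 3 SD, cut at about 24% in these data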;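 also: 0% = enzyme with DMSO and 100% = wells lacking PAFAH1B2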
Target sequence (P68402 whole entry, looked up): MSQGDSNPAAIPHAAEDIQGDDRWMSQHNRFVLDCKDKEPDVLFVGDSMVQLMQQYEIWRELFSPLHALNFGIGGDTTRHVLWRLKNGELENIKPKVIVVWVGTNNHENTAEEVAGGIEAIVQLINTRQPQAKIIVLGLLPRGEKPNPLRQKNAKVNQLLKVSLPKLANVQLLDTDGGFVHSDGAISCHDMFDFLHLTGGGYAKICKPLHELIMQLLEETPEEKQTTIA
PAFAH1B3 FP inh: PAFAH1B3 enzyme inhibitors, primary screen, biochemical, fluorescence polarization, human; recombinant PAFAH1B3, FP-rhodamine probe; inhibition, % at 3.39 µM; 340,000 compounds, 0.28% hits; Platelet-activating factor acetylhydrolase IB subunit alpha1 (Homo sapiens), Q15102;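 active = inhibition above the screen-wide average of all tested compounds plus 3 SD, cut at about 25% in these data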;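 also: 0% = enzyme with DMSO only and 100% = wells lacking PAFAH1B3 protein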
PAFAH2 inh: PAFAH2 enzyme inhibitors, primary screen, biochemical, fluorescence polarization, human | Platelet-activating factor acetylhydrolase 2, cytoplasmic (Homo sapiens), Q99487 | recombinant PAFAH2, FP-rhodamine activity probe | inhibition, % at 3.39 µM | 340,000 compounds, 0.99% hits;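 active = inhibition above the mean over all tested compounds plus 3 SD, cut at about 30% in these data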;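 also: inhibitors block probe labeling of enzyme so polarization drops; 0% = enzyme with DMSO and 100% = wells lacking PAFAH2 protein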
PP5 primary: PP5 phosphatase inhibitors, primary screen, biochemical, fluorescence; Serine/threonine-protein phosphatase 5 (Homo sapiens), P53041; purified PP5c, OMFP substrate fluorescence; AID 1987, 2009; 320,000 compounds, 0.18% hits; inhibition, % at 6.7 µM;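 active = inhibition above the campaign's mean inhibition across all tested compounds plus 3 SD, cut at about 9.5% in these data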;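 also: 0% = DMSO only and 100% = 100 µM cantharidin control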
PAFAH2 FP conf: PAFAH2 enzyme inhibitors, confirmation, biochemical, fluorescence polarization, human. inhibition, % at 3.39 µM. AID 493030, 2011. shares compounds with PAFAH2 inh. recombinant PAFAH2, FP-rhodamine activity probe. 2,300 compounds, 65% hits;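 active = mean inhibition over three repeats above a set limit taken from the earlier primary screen, cut at about 30% in these data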;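 also: inhibitor blocks binding of rhodamine activity probe so polarization falls; 0% = enzyme with DMSO and 100% = wells lacking PAFAH2 protein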
PAFAH1B3 confirm: PAFAH1B3 enzyme inhibitors, confirmation, biochemical, fluorescence polarization, human. inhibition, % at 3.39 µM. 390 compounds, 30% hits. recombinant PAFAH1B3, FP-Rh activity-based probe. shares compounds with PAFAH1B3 FP inh;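 active = average inhibition over triplicate runs above the hit cutoff set in the earlier primary screen, cut at about 25% in these data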;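 also: 0% = enzyme with DMSO and 100% = wells lacking PAFAH1B3 protein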
Starred values were filed as active, the others as inactive; . = no result shown.

SMILES	pPAFAH FP inh	PP1 inh	PAFAH1B2 inh	PAFAH1B3 FP inh	PAFAH2 inh	PP5 primary	PAFAH1B3 confirm	others
O=C(O)C1C(C(=O)O)C2(Cl)C(Cl)=C(Cl)C1(Cl)C2(Cl)Cl (centres undefined)	-2	-4	6	4	28	0	.
CCCCCn1c(NC(=O)c2ccco2)c(C(=O)OCC)c2nc3ccccc3nc21	8	1	23	55*	3	1	50*
Cc1cc(OCC(=O)N2C[C@H]3C[C@@H](C2)c2cccc(=O)n2C3)c2c(C)cc(=O)oc2c1	5	-2	0	6	38*	1	.	PAFAH2 FP conf=-3
CCC(=NC1CCN(Cc2ccccc2)CC1)c1c(O)[nH]c(=O)[nH]c1=O	7	0	3	8	-8	1	.
O=C(COc1ccccc1F)N1CCN(CCN2C(=O)c3cccc4cccc(c34)C2=O)CC1	3	-2	2	28*	2	-1	5
COc1cc2c(cc1OC)-c1c(OC)c(OC)cc3c1[C@H](C2)N(C)CC3	-1	-1	11	34*	19	1	9
CCC(C)N1C(=O)/C(=C\c2ccc(N3CCCCCC3)cc2)C(=O)NC1=S (centres undefined)	4	-2	-9	-28	0	1	.
O=C(NCCO)c1nsnc1NCCCl	1	-2	2	7	-5	1	.
CC(C)NC(=O)Cn1cc(C(=O)c2ccccc2F)c2ccccc21	0	-1	1	-6	-9	1	.
COc1ccc(N2C(=O)CC(=O)NC2=O)cc1	1	-1	0	6	0	1	.
O=C(N/N=C/c1c(O)n(CCC2=CCCCC2)c(=O)[nH]c1=O)c1ccccc1	10	14	12	4	9	4	.
CN1CC[C@@]2(C)c3cc(O)ccc3N(C)[C@@H]12	.	.	13	40*	3	.	5
Cc1ccc2c(c1)N(CCC(=O)N1CCC3(CC1)OCCO3)C(=O)CO2	-1	0	-4	7	-5	1	.
Nc1c(C(=O)NC2CCCC2)c2nc3ccccc3nc2n1CC1CCCO1 (centres undefined)	17	5	2	26*	7	8	15
O=C1NCCN2CCCC12 (centres undefined)	1	0	-1	0	-1	-1	.
